Assay outcomes: PubChem BioAssay, several laboratories
An excerpt weighted towards active compounds, which were near 4.2% of everything screened.
AHR activator: AHR activators, primary screen, cell-based, luminescence, luciferase reporter, human | Aryl hydrocarbon receptor (Homo sapiens), P35869 | AHR-responsive luciferase reporter cells | activation, % at 5 µM | 320,000 tested, 2.5% active | AID 2796, 2010; in the data active means activation above about 47%;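 further: 0% = vehicle wells and 100% = reference agonist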
esBAF inh: Bmi1 luciferase reporter increase in mESCs, primary screen, esBAF inhibitor project, mouse ES cells, Bmi1 luciferase knock-in, single point | 24 h; 100% = twice the neutral-well signal | reporter increase, % at 12.5 µM | 350,000 tested, 2% active | AID 602393, 2012; in the data active means activation above about 40%; inconclusive means no clear call, values can overlap the other calls;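 further: 0% = median of the plate's neutral control wells and 100% = double that signal; a rise in the Bmi1 reporter signal indicates esBAF inhibition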
MITF TRPM1 HTS: activators of MITF-driven TRPM1 promoter reporter, primary screen, cell-based, SK-MEL-5, luciferase, single point | SK-MEL-5 TRPM1-promoter luciferase, 24 h; % of positive control, neutral wells = 0 | activation, % at 12.5 µM | 300,000 tested, 0.75% active | AID 588334, 2011;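 active means mean activation of at least 80% with every replicate also reaching 80%; inconclusive means mean reaches 80% but some replicate falls short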;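 further: 0% = neutral control wells and 100% = parthenolide positive control wells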
Wnt bcat act: Wnt/beta-catenin pathway activators, primary screen, cell-based, plate reader, single point; AID 743398, 2014; activation, % at 9.35 µM; Wnt/beta-catenin reporter cell assay, activator; 300,000 tested, 1.2% active; in the data active means activation above about 30%, passing the limit was not always enough; inconclusive means no clear call, values can overlap the other calls;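 further: 0% = neutral control wells and 100% = positive control wells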
GAA850 FXN act: FXN promoter activators, primary screen, cell-based, luciferase luminescence, HEK293 lucGAA850 | HEK293 lucGAA850 FXN promoter luciferase reporter, 24 h; percent of 10 µM SAHA response | activation, % at 6 µM | 360,000 tested, 0.56% active | AID 540364, 2011;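 active means activation above the average of all compounds screened plus 3 SD, cutoff fixed separately per campaign, cut at about 7.5% in these data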;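 further: 0% = DMSO wells and 100% = 10 µM SAHA wells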
Starred values were filed as active, the others as inactive.

How did CCCSc1nc(N)c(C#N)c(-c2ccc(C)cc2)c1C#N do in these assays?
AHR activator: 5; esBAF inh: 11; MITF TRPM1 HTS: 2; Wnt bcat act: -2; GAA850 FXN act: 1

How did C[C@H]1CN([C@@H](C)CO)C(=O)Cc2cc(NS(=O)(=O)c3cccs3)ccc2O[C@H]1CN(C)Cc1ccc2c(c1)OCO2 do in these assays?
esBAF inh: -1

Results for C[C@H]1CN([C@@H](C)CO)S(=O)(=O)c2ccc(-c3ccccc3)cc2O[C@@H]1CN(C)C(=O)Cc1ccccc1 ?
esBAF inh: 4

What do the screens show for `C[C@H]1CN([C@@H](C)CO)C(=O)c2ccccc2-c2ccccc2CO[C@@H]1CN(C)C(=O)[C@@H](Cc1ccccc1)N(C)C`?
esBAF inh: 1

How did Oc1ccc(Cl)cc1CNc1ccc(Br)cn1 do in these assays?
AHR activator: -3; esBAF inh: 75*; MITF TRPM1 HTS: 74; GAA850 FXN act: 1

What do the screens show for `Cc1c(/C=N/NC(=O)c2cccnc2)c2ccccc2n1Cc1ccccc1`?
AHR activator: 28; MITF TRPM1 HTS: -22; Wnt bcat act: -14; GAA850 FXN act: -1

What do the screens show for `C/C=C/c1cnc2c(c1)C(=O)N([C@H](C)CO)C[C@@H](C)[C@H](CN(C)C(=O)NC1CCCCC1)O2`?
esBAF inh: -1

How did O=C(Nc1ccccc1C(=O)Nc1ccccc1)c1ccco1 do in these assays?
AHR activator: 76*; esBAF inh: 6; MITF TRPM1 HTS: 11; Wnt bcat act: -1; GAA850 FXN act: 1

Results for O/C(=C\c1ccc2ccccc2n1)c1ccc(O)cc1O ?
AHR activator: 41; esBAF inh: -30; MITF TRPM1 HTS: 20; Wnt bcat act: 43*; GAA850 FXN act: 5

How did CCc1cccc(NC(=S)Nc2cccc3ccccc23)c1 do in these assays?
AHR activator: 78*; esBAF inh: 15; MITF TRPM1 HTS: -14; Wnt bcat act: 10; GAA850 FXN act: -2

How did Cc1noc(C)c1S(=O)(=O)N(C)C[C@@H]1Oc2ccc(NC(=O)Cc3ccccc3)cc2CC(=O)N([C@H](C)CO)C[C@H]1C do in these assays?
esBAF inh: 7

Results for c1csc(-c2ccc3ccccc3n2)c1 ?
AHR activator: 6; esBAF inh: 43*; MITF TRPM1 HTS: 59; Wnt bcat act: 20; GAA850 FXN act: 1

What do the screens show for `CC(C)NC(=O)Nc1ccc2c(c1)C(=O)N(C)[C@@H]1CC[C@H](CC(=O)NC3CCCCC3)O[C@H]1CO2`?
esBAF inh: 2

Results for CCOc1nc(NCc2ccco2)nc(Nc2ccccc2F)n1 ?
AHR activator: 38; esBAF inh: 67*; MITF TRPM1 HTS: 76; GAA850 FXN act: 3

What do the screens show for `CO[C@@H]1CN(C)C(=O)c2ccc(NC(=O)Nc3ccccc3F)cc2OC[C@@H](C)NC[C@@H]1C`?
esBAF inh: 1

How did CCOC(=O)c1cc2cc3ccccc3cc2[nH]1 do in these assays?
AHR activator: 3; esBAF inh: 22; Wnt bcat act: 40*; GAA850 FXN act: 1

What do the screens show for `C[C@H](CO)N1C[C@H](C)[C@H](CN(C)CC2CC2)Oc2cc(-c3ccccc3F)ccc2S1(=O)=O`?
esBAF inh: -11

Results for O=C(NC1CCCC1)c1n[nH]c2ccccc12 ?
AHR activator: 5; esBAF inh: 53*; MITF TRPM1 HTS: 66; Wnt bcat act: 8; GAA850 FXN act: 3

How did C[C@H]1CN([C@@H](C)CO)C(=O)Cc2cc(NC(=O)Nc3cccc4ccccc34)ccc2O[C@H]1CN(C)C(=O)Nc1ccc(F)cc1 do in these assays?
esBAF inh: -1

How did Cc1ccc(-c2cc(C(=O)N/N=C/c3c(C)nn(C)c3C)c3ccccc3n2)cc1C do in these assays?
AHR activator: 61*; esBAF inh: 48*; MITF TRPM1 HTS: 37; GAA850 FXN act: -1

What do the screens show for `COc1cc(/C=N/Nc2snc(SC)c2C#N)cc(OC)c1OC`?
AHR activator: 2; esBAF inh: 0; MITF TRPM1 HTS: -8; Wnt bcat act: -1; GAA850 FXN act: -3

How did CCOCc1nnc(NC(=O)c2ccc(NC(C)=O)cc2)s1 do in these assays?
AHR activator: 2; Wnt bcat act: 0; GAA850 FXN act: -2

Results for O=C(NC(C(=O)c1ccccc1)c1ccccc1)c1ccccc1 (stereo not given) ?
esBAF inh: 41*; MITF TRPM1 HTS: 41; Wnt bcat act: -2; GAA850 FXN act: 0
